NOD2-RIPK2 inh – NOD2-RIPK2 binding disruptors in cells, primary screen, fluorescence, CHO cells, BLA complementation; CCF4 ratio; inhibition, % at 4.98 µM; 0.38% of 360,000 active; AID 624267, 2012; in the data active = inhibition above about 21%;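 note: 0% = vehicle only and 100% = reference blocker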
Target sequence (O43353 whole entry, looked up): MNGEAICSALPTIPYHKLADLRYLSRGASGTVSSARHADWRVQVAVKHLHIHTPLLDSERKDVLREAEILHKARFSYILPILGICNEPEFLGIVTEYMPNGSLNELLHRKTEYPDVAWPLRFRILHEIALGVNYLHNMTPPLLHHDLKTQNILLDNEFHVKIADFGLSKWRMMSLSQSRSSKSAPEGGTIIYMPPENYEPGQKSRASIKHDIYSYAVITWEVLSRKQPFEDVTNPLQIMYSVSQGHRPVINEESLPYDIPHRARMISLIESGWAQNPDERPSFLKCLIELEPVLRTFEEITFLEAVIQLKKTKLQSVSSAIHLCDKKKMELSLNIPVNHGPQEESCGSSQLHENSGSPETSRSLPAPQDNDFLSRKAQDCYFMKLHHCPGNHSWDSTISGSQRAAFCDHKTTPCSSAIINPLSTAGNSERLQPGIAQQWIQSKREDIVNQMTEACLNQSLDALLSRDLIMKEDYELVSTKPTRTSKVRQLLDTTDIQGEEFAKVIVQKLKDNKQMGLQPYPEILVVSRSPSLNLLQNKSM
PRMT1 inh – PRMT1 methyltransferase inhibitors, primary screen, biochemical, fluorescence polarization. inhibition, % at 2.79 µM. 1.3% of 370,000 active. recombinant PRMT1, activity-based probe fluorescence polarization;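 active = inhibition above about 21% made by adding two undisclosed values, limit read from the data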
TLR9-MyD88 inh – inhibitors of TLR9-MyD88 association in cells, primary screen, cell-based, CHO, BLA complementation, fluorescence. CCF4 FRET ratio. 0.21% of 340,000 active. Toll-like receptor 9 (Homo sapiens) + Myeloid differentiation primary response protein …. inhibition, % at 4.98 µM;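 active = inhibition above the mean over all tested compounds plus 3 SD, cut at about 21% in these data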;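 note: 0% = DMSO only wells and 100% = clavulanate BLA inhibitor control wells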
TLR4 MyD88 comp – inhibitors of TLR4-MyD88 association in cells, primary screen, cell-based, HeLa CL3-4, BLA complementation, FRET ratio | 0.18% of 200,000 active | Toll-like receptor 4 (Homo sapiens) + Myeloid differentiation primary response protein … | HeLa CL3-4 TLR4/MyD88 BLA complementation | AID 861, 2007 | inhibition, % at 8.4 µM; in the data active = inhibition above about 25%;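 note: 0% = vehicle and 100% = reference inhibitor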
Exocytosis inh – LAMP-1 surface exposure blockers, TALL-104 cells – cell-based, flow cytometry, MLPCN library, primary screen; TALL-104 LAMP-1 surface exposure; cells stimulated with thapsigargin and PMA; inhibition, % at 10 µM; 0.66% of 360,000 active;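 active = inhibition above about 55%, limit read from the data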
ABHD5-PLIN5 inh – ABHD5-PLIN5 interaction inhibitors, primary screen, cell lysate, split luciferase complementation, luminescence; Perilipin-5 (Homo sapiens) + 1-acylglycerol-3-phosphate O-acyltransferase ABHD5 (Homo …; Split G. princeps luciferase complementation, 4 h; inhibition, % at 4 µM; 0.78% of 360,000 active; AID 602281, 2012;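 active = inhibition above the mean inhibition across every tested compound plus 3 SD, cut at about 22% in these data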;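 note: 0% = DMSO only wells and the 100% control is not disclosed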
ABHD5-PLIN5 conf – ABHD5-PLIN5 interaction inhibitors, confirmation, biochemical, luminescence | 67% of 2,200 active | shares compounds with ABHD5-PLIN5 inh | inhibition, % at 4 µM; in the data active = inhibition above about 23%;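 note: 0% = DMSO vehicle wells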
HNF4 split-luc – HNF4 dimerization inhibitors, counter-screen for ABHD5-PLIN5 interaction inhibitor project, biochemical, split-luciferase complementation, luminescence. shares compounds with ABHD5-PLIN5 inh. inhibition, % at 4 µM. 77% of 2,200 active;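 active = mean inhibition across replicate wells exceeding the computed hit threshold, cut at about 13% in these data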;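 note: light from luciferase halves that rejoin when HNF4 fusion proteins dimerize; 0% = DMSO only wells and the 100% control is not given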
* = called active by the depositor; / = no result shown. Compounds with a hit are over-represented: about 2.6% of the library has one in this group of screens.

SMILES | NOD2-RIPK2 inh | PRMT1 inh | TLR9-MyD88 inh | TLR4 MyD88 comp | Exocytosis inh | ABHD5-PLIN5 inh | ABHD5-PLIN5 conf | HNF4 split-luc
Cc1ccccc1C(=O)NC1CCCCN(Cc2ccc(Cl)cc2)C1=O (configuration not stated) | / | 2 | / | / | / | / | / | /
COc1cc(OC)c(C(=O)/C=C/c2ccccc2)c(O)c1O | -2 | 7 | -5 | / | -1 | 39* | 50* | 38*
CN1C/C(=C\c2ccc(N3CCOCC3)cc2)C(=O)/C(=C/c2ccc(N3CCOCC3)cc2)C1 | 5 | -1 | 6 | 2 | 2 | 30* | 53* | 42*
Cc1ccc(N/C=C(\C2OC(=O)c3ccccc32)[N+](=O)[O-])c(C)c1 (configuration not stated) | 0 | 11 | / | 11 | -3 | 54* | 9 | 34*
O=[N+]([O-])c1ccc(N2CCc3ccccc3C2)nc1 | -11 | 9 | 5 | / | 9 | 33* | 16 | 20*
O=CN1CCN(S(=O)(=O)c2ccc(S(=O)(=O)NC3CCCCC3)cc2)CC1 | -3 | -1 | -1 | / | -4 | 17 | / | /
C[C@@H]1CN([C@@H](C)CO)C(=O)CCCn2nncc2CO[C@@H]1CN(C)C(=O)C1CC1 | / | 0 | / | / | / | / | / | /
C#CCOCCOCCOCCNc1nc(N2CCN(C(=O)CCCCCCCCCCNC(=O)[C@H](CCCCN)n3cc(CCCC(=O)O)nn3)CC2)nc(N2CCN(C(=O)CCCCCCCCCCNC(=O)[C@@H]([C@H](C)O)n3cc(C)nn3)CC2)n1 | -2 | / | 10 | / | 12 | 37* | 8 | 2
CCCn1nnc(NC(=O)/C=C/c2ccccc2)n1 | -4 | 0 | 6 | -1 | 0 | -1 | / | /
CCOC(=O)c1c(NC(=O)COC(=O)Cn2cnc3c2c(=O)n(C)c(=O)n3C)sc(C)c1CC | 0 | -4 | -5 | / | 3 | 15 | / | /
Cc1[nH]nc2c1C(c1cccc(C(F)(F)F)c1)NC2=O (configuration not stated) | / | 1 | / | / | / | / | / | /
c1ccc2c(c1)ccn1c(Cc3ccsc3)c(C3CCCCC3)nc21 | -6 | 0 | / | / | -3 | -3 | / | /
N#Cc1cc(O)c(-n2nnc3ccccc32)cc1C#N | 2 | 1 | 0 | 6 | -5 | -9 | / | /
N#Cc1ncc(Cc2ccccc2)nc1C#N | -10 | -2 | -5 | / | 21 | 30* | 46* | 21*
O=C(N[C@H](C(=O)N1CCC[C@H]1C(=O)NCCc1ccccc1Cl)C1CCCCC1)C1CC1 | / | 0 | / | / | / | / | / | /
O=C(Cc1ccc(NC(=O)C2CCN(C(=O)C3CCCC3)CC2)cc1)Nc1cccc(C(=O)N2CCCC2)c1 | / | 1 | / | / | / | / | / | /
CCCCc1c(-c2ccccc2OC)ncn1Cc1c(F)cccc1F | / | 1 | / | / | / | / | / | /
O=C(/C=C\c1ccco1)c1ccc(NC(=O)c2ccco2)cc1 | -7 | 19 | 5 | 0 | 0 | 25* | 49* | 47*
O=C1Nc2ccccc2/C1=C/c1cnc(-c2ccccc2)[nH]1 | 10 | 2 | 11 | / | 5 | 2 | / | /
CCOc1ccccc1/C=N/NC(=O)c1cccc(S(=O)(=O)N(CC)CC)c1 | -2 | 1 | -8 | -8 | -2 | -8 | / | /
C=CCN(CC#Cc1ccc(OC)cc1)CC=C | / | -2 | / | / | / | / | / | /
Cc1ccc2nc(N(CCCN(C)C)C(=O)COc3ccc(Cl)cc3)sc2c1 | 15 | 0 | 5 | 0 | 10 | 26* | 16 | 0
NC(=O)C1=C(c2ccccc2)c2ccccc2C1=O | 7 | 8 | -9 | / | -5 | 74* | 93* | 94*
COc1ccc(OC(=O)c2cccc([N+](=O)[O-])c2)c(C(=O)/C=C/c2cccs2)c1 | -1 | -1 | -9 | -7 | 2 | 42* | 57* | 53*
COc1ccc(-n2c(COc3ccc(Cl)cc3)nnc2SCC(=O)Nc2ccc(Oc3ccccc3)cc2)cc1 | / | 0 | / | / | / | / | / | /
SMILES | NOD2-RIPK2 inh | PRMT1 inh | TLR9-MyD88 inh | TLR4 MyD88 comp | Exocytosis inh | ABHD5-PLIN5 inh | ABHD5-PLIN5 conf | HNF4 split-luc
O=c1cc(CN2CCN(c3ccc(Cl)c(Cl)c3)CC2)c2ccccc2o1 | -1 | -2 | / | / | -5 | -1 | / | /
O=C(Nc1ccc(F)cc1)N[C@H]1CC[C@H](CCNS(=O)(=O)c2cccc(Cl)c2)O[C@@H]1CO | 10 | -2 | / | / | 7 | -7 | / | /
CC1=NOC(=O)/C1=C\c1ccc(-c2ccc(Br)cc2)o1 | 5 | 10 | 4 | 4 | 33 | 38* | 93* | 106*
Cc1ccc(S(=O)(=O)N2C[C@H]3n4c(=O)ccc(=O)n4C[C@H](OC(=O)Nc4cccs4)[C@@]3(O)C2)cc1 | 0 | 3 | 2 | / | 6 | 35* | 58* | 34*
CC1CCC(C(=O)NNC(=O)c2cc(-c3ccco3)[nH]n2)CC1 (configuration not stated) | -3 | 9 | -4 | -3 | 0 | 27* | 3 | 1
C#CCNC(=O)C[C@H]1C[C@@]2(C(=O)OC)C(=C[C@H](C(C)C)O[C@@H]2C2CC2)N(CCc2ccc(OC)c(OC)c2)C1=O | / | 1 | / | / | / | / | / | /
CN(C)CCCN(C(=O)COc1ccc(Cl)cc1)c1nc2ccc(F)cc2s1 | 7 | -4 | 6 | 4 | 34 | 27* | 13 | 3
O=C(CSc1ccc(-c2ccco2)nn1)Nc1ccccc1 | -11 | 7 | -3 | 10 | 2 | 7 | / | /
O=C(CSc1n[nH]c(-c2ccccc2)n1)NC(=O)NCc1ccco1 | -2 | 1 | 5 | 2 | -1 | 23* | 10 | 8
CCCn1c(=NC(=O)c2ccco2)c(C(=O)OCC)cc2c(=O)n3ccccc3nc21 | -13 | 5 | -16 | 7 | 4 | 41* | 11 | 27*
COc1ccc(OC)c(/C=N/NC(=O)c2[nH]nc3c2CCc2ccccc2-3)c1 | 4 | -3 | 0 | -6 | 13 | -2 | / | /
CCOC(=O)c1sc(N)c(C(=O)OC)c1C | 5 | -4 | -3 | 0 | -2 | 2 | / | /
CCCCCCC(=O)NC1CCCCN(Cc2cccc(Cl)c2)C1=O (configuration not stated) | / | 1 | / | / | / | / | / | /

Source: PubChem (several laboratories)
